HepG2 tox = qHTS for Inhibitors of TGF-b: Cytotox Counterscreen; HepG2 CAGA-GFP viability, ATP luminescence, 18 h; Potency, µM (titrated, usually from 46.1 µM), inactives show top-dose activity change, negative = cytotoxicity, hits mostly cytotoxic; actives 0.76% (n = 410,000); note: potency is the fitted concentration of half-maximal effect
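HepG2 CAGA-GFP cells (1000/well, DMEM with 1% FBS) received compound, then TGF-beta at 500 pg/mL final, and were incubated 18 hours at 37 degrees C. Viability was read by CellTiter-Glo luminescence. Media-only wells were set as complete cell-killing and DMSO as no toxicity.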
TGFb inhibitor = qHTS for Inhibitors of TGF-b; HepG2 CAGA-GFP TGF-b/SMAD3 reporter, GFP fluorescence, 18 h; TGF-beta stimulated, 500 pg/mL final; Potency, µM (doses to about 46.1 µM), for the others: at the top dose activity, negative = inhibition, most hits filed as inhibitors; actives 1.2% (n = 410,000); note: potency is the fitted concentration of half-maximal effect; % is set by controls: 0 for no effect and ±100 for the full control effect; nearly all actives have a fitted effect of over 65% in size
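GFP signal (ex488/em500-530) from TGF-beta-stimulated HEPG2 CAGA-GFP cells, 500 pg/mL final, 18 h at 37 degrees C in DMEM plus 1% FBS, normalized to unstimulated and DMSO-stimulated controls.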
TDP1 cell CPT = qHTS for Inhibitors of human tyrosyl-DNA phosphodiesterase 1 (TDP1): qHTS in cells in presence of CPT; Potency, µM (doses to about 46.2 µM), without a hit: at the highest dose activity change, negative = growth inhibition, usual class: inhibitors; chicken DT40 Tdp1-/-;hTDP1 cells + 20 nM CPT, ATP luminescence, 48 h; actives 12% (n = 420,000); AID 686979, 2013; note: potency is the fitted concentration of half-maximal effect; % is set by controls: 0 for no effect and ±100 for the full control effect; nearly all actives have a fitted effect of over 55% in size
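Chicken DT40 Tdp1-/- cells stably complemented with human TDP1 were seeded at 400 cells/well in medium containing 20 nM camptothecin, exposed to pin-transferred compounds, and grown at 37 °C for at least 48 hr. Viability was read as ATP luminescence.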
DT40 TDP1 no CPT = qHTS for Inhibitors of human tyrosyl-DNA phosphodiesterase 1 (TDP1): qHTS in cells in absence of CPT; DT40 Tdp1-/- hTDP1 cells, no CPT, ATP luminescence, 48 h; Potency, µM (series often up to 46.2 µM), without a hit: top-dose activity change, negative = growth inhibition, hits mostly inhibitors; actives 15% (n = 420,000); note: potency is the fitted concentration of half-maximal effect; % is set by controls: 0 for no effect and ±100 for the full control effect; nearly all actives have a fitted effect of over 55% in size
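No-CPT arm: Tdp1-/-;hTDP1 DT40 cells (400/well) plus compounds, incubated ≥48 hr at 37 °C. Readout CellTiter-Glo luminescence.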
IL-1B inflam inh = qHTS for Inhibitors of Inflammasome Signaling: IL-1-beta AlphaLISA Primary Screen; actives 4.7% (n = 360,000); THP-1 LPS/ATP IL-1B secretion, AlphaLISA, 16 h; active compounds read low; activity change, % at 57.5 µM; in the data active = activity change below about -50%; inconclusive = mostly about -30% to -49%; note: % is set by controls: 0 for no effect and ±100 for the full control effect
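THP-1 cells pretreated 1 hr with compounds (up to 57.5 uM final), then stimulated with LPS (250 ng/mL final) plus ATP (1.25 mM final); secreted IL-1B measured by AlphaLISA after 16 hr, decreased signal indicating inhibition.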
TDP1 block = qHTS Assay for Inhibitors of Tyrosyl-DNA Phosphodiesterase (TDP1); recombinant TDP1, AlphaScreen DNA substrate cleavage; Potency, µM (top dose mostly 130 µM), for the others: at the highest dose activity change, negative = inhibition, most hits filed as inhibitors; actives 0.28% (n = 350,000); AID 485290, 2010; note: potency is the fitted concentration of half-maximal effect; % is set by controls: 0 for no effect and ±100 for the full control effect; nearly all actives have a fitted effect of over 40% in size
Target sequence (Q9NUW8 whole entry, looked up): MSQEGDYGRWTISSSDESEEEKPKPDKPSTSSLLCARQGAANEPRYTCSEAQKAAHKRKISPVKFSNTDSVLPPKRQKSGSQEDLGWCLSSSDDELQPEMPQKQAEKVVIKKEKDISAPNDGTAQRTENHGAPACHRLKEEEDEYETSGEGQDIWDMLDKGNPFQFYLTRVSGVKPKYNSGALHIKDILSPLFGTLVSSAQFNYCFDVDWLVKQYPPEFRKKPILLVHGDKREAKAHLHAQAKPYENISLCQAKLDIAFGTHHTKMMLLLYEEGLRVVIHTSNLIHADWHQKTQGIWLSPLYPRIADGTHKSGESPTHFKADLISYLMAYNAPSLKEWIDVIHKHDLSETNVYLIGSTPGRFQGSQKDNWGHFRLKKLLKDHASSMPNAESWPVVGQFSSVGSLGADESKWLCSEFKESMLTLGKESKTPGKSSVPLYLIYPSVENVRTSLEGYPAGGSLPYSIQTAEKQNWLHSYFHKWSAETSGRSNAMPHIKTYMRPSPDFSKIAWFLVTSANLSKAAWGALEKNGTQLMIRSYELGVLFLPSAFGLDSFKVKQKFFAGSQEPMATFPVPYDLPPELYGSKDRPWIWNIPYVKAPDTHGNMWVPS
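Signal: AlphaScreen proximity between streptavidin donor and anti-FITC acceptor beads on intact substrate. Reaction: Tdp1 1 nM, substrate 15 nM final, 5 min RT after 15 min compound preincubation.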
Numbers without * were called inactive; u = inconclusive; x = no result shown; [ ] = another dose, or the depositor's remark. Compounds with a hit are over-represented: about 19% of the library has one in this group of screens. Unless noted, calls come from the whole dose curve; as a rule, active = well fitted curve in the direction sought with a large enough effect; inconclusive = small, poorly fitted or top-dose-only effect, or another doubt; inactive = no such curve, though single readings can be large; an effect the other way counts as inactive or inconclusive.

SMILES | HepG2 tox | TGFb inhibitor | TDP1 cell CPT | DT40 TDP1 no CPT | IL-1B inflam inh | TDP1 block
O=C(c1ccccc1)c1ccc(Cn2cc(-c3ccccc3)nn2)cc1 | -26.9% | u | 7.31µM* | 7.31µM* | 54.5 | x
COC(=O)c1cc(C)nc2c1c(=O)nc(SCc1cc(C)ccc1C)n2C1CC1 | 0.4% | -5.6% | -8.9% | u | x | 2.7%
Cc1ccc(Cn2c(=O)c3c(nc4n3CCN4c3cc(C)cc(C)c3)n(C)c2=O)cc1 | 1.8% | 7.1% | -0.1% | -11.7% | x | 0.0%
CCOC(=O)C1CCN(c2cc3c(cc2NC(=O)c2ccccc2OCC)n(C)c(=O)n3C)CC1 | 1.0% | 11.8% | 20.6µM* | 5.8µM* | 38.4 | 9.9%
CCNc1ccc(C(=O)OCC(=O)N2CCCC2)cc1[N+](=O)[O-] | 2.6% | 2.3% | u | u | 8.8 | 5.3%
COc1ccccc1CN(Cc1nc2ccccc2c(=O)[nH]1)S(=O)(=O)c1ccc2ccccc2c1 | -23.0% | u | 3.66µM* | 5.62µM* | -26.4 | 1.2%
CN(Cc1cccc2ncccc12)C(=O)c1cnn(-c2ncc3c(n2)-c2ccccc2CC3)c1C1CC1 | x | x | u | 16.4µM* | x | x
C[C@@H]1[C@H](O)C[C@@]23COC(=O)C2=CCC[C@@H]3[C@@]1(C)CC/C(=C/CO)CO | -7.2% | -9.0% | -6.5% | -9.7% | 21.4 | x
COC(=O)c1sccc1S(=O)(=O)N(CC(=O)NCc1ccccc1)c1ccccc1 | -1.5% | -19.6% | -13.2% | u | x | 7.1%
COC(=O)[C@@]12C[C@@H](CC(=O)NCc3cccc4ccccc34)C(=O)N(CCc3ccc(OC)c(OC)c3)C1=CCC(C)(C)C2 | x | x | u | u | -15.4 | x
Cc1cc(C)nc(N=Nc2c(O)n(Cc3ccc(Cl)cc3)c3ccccc23)n1 | 1.6% | 0.0% | u | 18.4µM* | 6.3 | 5.5%
Cc1ccc(S(=O)(=O)NCc2nc(-c3cccc(C)c3)no2)cc1 | -22.9% | u | u | u | x | 3.7%
Cc1ccc(S(=O)(=O)C2(C(=O)N3CCN(c4ccccc4F)CC3)CC2)cc1 | -4.4% | 1.3% | -24.4% | -16.6% | -0.1 | x
COc1cccc(CNC(=O)CCc2c(C)nn(-c3ccc(N4CCCC4)nn3)c2C)c1 | 0.0% | -4.6% | -29.6% | u | x | 4.5%
COCc1ccc(C(=O)N2CCOc3ccc(CN4CCN(c5ccc(F)cc5)CC4)cc3C2)o1 | x | x | 20.6µM* | 20.6µM* | x | x
COc1ccc(Nc2c(-c3ccc(F)cc3)nc3nc(C)cc(C)n23)cc1 | x | x | 10.3µM* | 16.4µM* | -25.5 | x
CC(C)C(=O)N1CCN(c2ccc(NC(=O)c3ccc(Br)o3)cc2)CC1 | 0.8% | -9.9% | u | -27.0% | -11.7 | 5.4%
COc1ccc(/C=N\NC(=O)c2ccccc2Br)cc1COc1c(F)c(F)cc(F)c1F | -47.6% | u | u | 16.4µM* | -24.7 | 2.3%[56.1 µM]
CSCC[C@H](N)C(=O)N[C@@H](CCCN=C(N)N)C(=O)N[C@@H](CC(C)C)C(=O)N[C@@H](Cc1ccccc1)C(=O)N[C@H](C(=O)O)C(C)C | x | x | x | x | x | 9.5%
COc1ccc(-n2nc(C(=O)NCCc3ccc(Cl)cc3)c3c4ccccc4n(C)c3c2=O)cc1 | -8.6% | -4.6% | 8.2µM* | 10.3µM* | x | -7.0%
CC(=O)Nc1ccc([N+](=O)[O-])c(CS(=O)(=O)c2ccc(C)cc2)c1[N+](=O)[O-] | -3.1% | -5.0% | u | 23.1µM* | 45.1 | 11.2%
COc1ccc(/C=N/NC(=O)c2ccc(F)cc2)cc1CN1CCc2cc(OC)c(OC)cc2C1C (stereo not drawn) | -20.8% | -21.2% | u | 18.4µM* | -58.8* | 5.9%
CCOC(=O)c1c(NC(C)=O)sc2c(OC)c(Br)ccc12 | 9.4% | 0.7% | -19.7% | -21.9% | -18.4 | -4.5%
O=C(COc1ccc(S(=O)(=O)N2CCOCC2)cc1)N1CCc2ccccc2C1 | 38.0% | 14.7% | u | u | -8.3 | x
COc1ccccc1N1CCN(C(=O)c2cnc(N3CCOCC3)c3ccccc23)CC1 | -13.3% | -16.5% | u | 16.4µM* | x | 0.0%
SMILES | HepG2 tox | TGFb inhibitor | TDP1 cell CPT | DT40 TDP1 no CPT | IL-1B inflam inh | TDP1 block
CCCCNS(=O)(=O)c1ccc2nc(-c3cccnc3)cc(C(=O)NCCC)c2c1 | -3.8% | 5.0% | u | -20.5% | x | -1.9%
Cc1ccccc1CNCCCSc1nnnn1-c1ccccc1 | -12.3% | 5.4% | -22.6% | -27.5% | x | -5.7%
Cc1nc2ccn(Cc3cccs3)c(=O)c2cc1C(=O)N1CCN(c2ccc(F)cc2)CC1 | -17.3% | u | u | u | x | -0.6%
CC1CCc2c(sc(/N=C/N(C)C)c2C#N)C1 (stereo not drawn) | -25.7% | -8.1% | u | -20.1% | -63.1* | 2.5%
N#Cc1ccc(C(=O)Nc2cc(-c3ccccc3)nn2-c2ccccc2)cc1 | -14.4% | -21.0% | u | -28.3% | -16.9 | x
Cc1cc(C)n(CC(C)NC(=O)c2cc(COc3c(F)cccc3F)on2)n1 (stereo not drawn) | -2.0% | 8.5% | -45.8% | u | -13.9 | 2.4%
CCOC(=O)C1CCN(CCCSc2ccccc2)CC1 | 2.5% | -2.9% | 2.5% | 0.6% | 14.9 | x
COc1ccc(C(=O)N2CCOc3ccc(CN4CCN(c5ccccn5)CC4)cc3C2)o1 | x | x | 3.6%[9.04 µM] | -21.9% | x | x
CC(C)Cn1c(CN(C)Cc2ccccc2)nc2c1c(=O)n(C)c(=O)n2C | -25.9% | -0.2% | 6.51µM* | 7.31µM* | 28.4 | 3.1%
Cc1ccc2[nH]c(C)cc(=O)c2c1 | x | x | x | x | x | -2.0%[234 µM]
CSc1nc(Cl)c(Cc2ccc(OC(C)C)cc2)c(N2CCOCC2)n1 | -2.8% | u | u | u | -10.8 | 1.0%
CCc1ccc(NC(=O)c2cccc(N3CCCS3(=O)=O)c2)cc1 | -32.8% | 0.4% | u | u | x | 2.6%

Screening results deposited in PubChem by National Center for Advancing Translational Sciences (NCATS).
